In PubChem BioAssay AID434970 (Sanford-Burnham Center for Chemical Genomics, 2010) one finds activation factor and activity change, negative = activation data, which are given here for 43 molecules.

Each structure is given as a SMILES string. The whole screen tested about 11,000 compounds, of which about 310 (2.8%) were called active. Cut-off read from the data, not from the text of the source: active = activity change below about -85%; inactive = the rest. The list comes from a sample in which actives are over-represented; it also holds similar structures and randomly drawn compounds.

This assay relates to intestinal alkaline phosphatase [Mus musculus]. Description: activators of mouse IAP, confirmation, biochemical, luminescence, single concentration (AID 434970). To be noted: purified mouse IAP, CDP-Star luminescence, 30 min, at 10 µM; activation factor: measured here: IAP activation factor, stronger effect = higher value; activity change, negative = activation: stronger effect = lower value.
As for `CSc1nccc(-c2nn(-c3ccc(C)cc3)ccc2=O)n1`, the activation factor was 1 and the activity change, negative = activation was -0.05% (inactive).
For `O=C(O)CCSc1nc(C(F)(F)F)cc(=O)n1-c1ccccc1`, in that order: 1.01 and -1% (inactive).
For `COC(=O)c1sccc1NC(=O)C1CC=CCC1C(=O)O` (stereo unspecified), in that order: 0.998 and 0.15% (inactive).
For `Cc1cc(C)cc(NC(=O)Nc2ccccc2N2CCCCC2)c1`, the activation factor was 2.12 and the activity change, negative = activation is -112% (active).
Turning to `CC1CCCN(C(C(=O)Nc2ccc(C(C)C)cc2)c2ccc3c(c2)OCO3)C1` (stereo unspecified), the activation factor came to 1.73 and the activity change, negative = activation is -73.3% (inactive).
For the molecule `CCOC(=O)C1C(=O)NC(N2CCCCC2)=NC1C(C)C` (stereo unspecified), the activation factor came out at 0.936 and the activity change, negative = activation was 6.4% (inactive).
For `COc1ccc(Cc2nc3ccc(C(=O)NCc4ncc(C)[nH]4)cc3o2)cc1OC`, in that order: 0.927 and 7.3% (inactive).
Taken in the same sequence, the figures for `CCCN1Cc2cc(OC)ccc2-c2ccccc2S1(=O)=O` were 1.13 and -13.1% (inactive).
In the case of `Cc1c(Cl)cccc1NC(=S)NCCC(c1ccccc1)c1ccccc1`, the activation factor stood at 4.75 and the activity change, negative = activation is -375% (active).
Taken in the same sequence, the figures for `Cc1ccc(NC(=S)NCc2ccccc2)cc1S(=O)(=O)N1CCCCC1` were 2.87 and -187% (active).
Turning to `CC1CCN(C(=O)c2ccc(NC(=O)C3CCCO3)cc2)CC1` (stereo unspecified), the activation factor was 1.06 and the activity change, negative = activation is -5.95% (inactive).
For `CC(C)(C)N(C(=O)Cn1nnc(-c2ccc(F)cc2)n1)C(C(=O)NC1CCCC1)c1ccncc1` (stereo unspecified), in that order: 0.935 and 6.5% (inactive).
For `C[C@H]1CN([C@@H](C)CO)C(=O)c2cccc(NC(=O)Nc3ccc(C(F)(F)F)cc3)c2O[C@@H]1CN(C)S(=O)(=O)c1ccc(Cl)cc1`, in that order: 1.47 and -46.7% (inactive).
`Cc1ccc(CNC(=O)C2(NC(=O)Nc3ccc(C)cc3)CCCCC2)cc1`: the activation factor came to 2.98 and the activity change, negative = activation was -198% (active).
Taken in the same sequence, the figures for `C[C@@H]1CN([C@@H](C)CO)C(=O)c2cc(NC(=O)Nc3ccc4c(c3)OCO4)ccc2O[C@H]1CN(C)S(=O)(=O)c1ccc(F)cc1` were 1.65 and -64.8% (inactive).
Take `FC(F)Oc1ccc(NC(=S)NC2CCSc3ccccc32)cc1` (stereo unspecified): the activation factor was 2.75 and the activity change, negative = activation is -175% (active).
For `O=C(Cc1ccc(Cl)cc1)Nc1cccc(S(=O)(=O)N2CCCCC2)c1`, in that order: 1.4 and -40.2% (inactive).
For `CCOC(=O)C1(C)/C(=N/Nc2ccccc2Cl)C(=O)C(=O)N1c1ccccc1` (stereo unspecified), the activation factor worked out at 0.886 and the activity change, negative = activation is 11.4% (inactive).
Take `O=C(c1ccc(S(=O)(=O)N2CCCCC2)cc1)N1CCCc2ccccc21`: the activation factor was 0.98 and the activity change, negative = activation was 2.05% (inactive).
`COc1ccc(C(=O)NCC(C)C)c(OC)c1`: the activation factor turned out to be 0.893 and the activity change, negative = activation is 10.7% (inactive).
Take `Cc1ccc(-c2nnn(CC(=O)N3CCCc4ccccc43)n2)cc1`: the activation factor was 1.06 and the activity change, negative = activation is -6.35% (inactive).
As for `O=C(Nc1ccc(F)c(Cl)c1)C1CC(=O)n2c(nc3ccccc32)N1` (stereo unspecified), the activation factor is 2.42 and the activity change, negative = activation was -142% (active).
As to `CCCCOC(=O)C1=C(C)NC2=C(C(=O)CCC2)C1c1cc(OC)ccc1OC` (stereo unspecified), the activation factor is 1.09 and the activity change, negative = activation is -9.15% (inactive).
As for `CC(=O)Cc1nsc(NC(=O)c2ccc(-c3cccc(C(F)(F)F)c3)o2)n1`, the activation factor came out at 0.948 and the activity change, negative = activation was 5.2% (inactive).
Taken in the same sequence, the figures for `O=C(Nc1cccc(Cl)c1)Nc1nc(-c2ccccc2)cs1` were 2.16 and -116% (active).
Taken in the same sequence, the figures for `Oc1ccccc1C1=NOC(O)(C(F)F)C1` (stereo unspecified) were 0.928 and 7.2% (inactive).
Taken in the same sequence, the figures for `CCCc1cc(=O)oc2cc3occ(C)c3cc12` were 0.917 and 8.35% (inactive).
As for `COc1ccc(C2=NOC(Cn3nc(-c4ccccc4)cc3C(=O)NCc3cccc(Br)c3)C2)cc1` (stereo unspecified), the activation factor turned out to be 2.12 and the activity change, negative = activation was -112% (active).
Taken in the same sequence, the figures for `N#CCc1ccc(NC(=O)Nc2cccc(Cl)c2)cc1` were 1.88 and -87.6% (inactive).
Taken in the same sequence, the figures for `COc1ccc(S(=O)(=O)N(C)C[C@H]2Oc3ccc(NC(=O)Nc4ccc5c(c4)OCO5)cc3C(=O)N([C@H](C)CO)C[C@@H]2C)cc1` were 1.86 and -86.1% (inactive).
For `O=C(c1ccco1)N1CCN(CC(O)Cn2c3ccccc3c3ccccc32)CC1` (stereo unspecified), in that order: 0.97 and 2.95% (inactive).
For `Cc1cnc(-c2nnc(N(C)C(=O)C3CCOC3)s2)cn1` (stereo unspecified), the activation factor stood at 0.996 and the activity change, negative = activation is 0.45% (inactive).
Taken in the same sequence, the figures for `COc1ccc(CCNC(=O)CC2COc3ccccc3O2)cc1OC` (stereo unspecified) were 1.06 and -5.55% (inactive).
Taken in the same sequence, the figures for `COCCCNC(=O)CCSc1ccc(Cl)cc1` were 0.897 and 10.3% (inactive).
Taken in the same sequence, the figures for `O/N=C1/CC/C(=N\O)c2nn(-c3ccccc3)nc21` were 0.893 and 10.7% (inactive).
With `COc1ccc(NS(=O)(=O)c2ccc(OC)c(OC)c2)cc1OC`, the activation factor turned out to be 0.945 and the activity change, negative = activation is 5.5% (inactive).
For `C[C@H](CO)N1C[C@H](C)[C@@H](CN(C)S(=O)(=O)c2ccccc2)Oc2ccc(NC(=O)Nc3ccc4c(c3)OCO4)cc2C1=O`, in that order: 1.95 and -94.6% (inactive).
Taken in the same sequence, the figures for `Cc1cc(-c2csc(NC(=O)c3ccc(=O)[nH]c3)n2)c(C)n1Cc1ccco1` were 0.347 and 65.4% (inactive).
With `CCOC(=O)C1CCCN(C(=O)Cc2ccc(OC)c(OC)c2)C1` (stereo unspecified), the activation factor stood at 1 and the activity change, negative = activation was -0.35% (inactive).
Taken in the same sequence, the figures for `N#CCCn1c(=S)[nH]c2ccccc21` were 0.98 and 2% (inactive).
`Cc1oc(-c2ccccc2F)nc1CN1CCC(C(=O)NC2CCCc3ccccc32)CC1` (stereo unspecified): the activation factor worked out at 1.12 and the activity change, negative = activation is -12.4% (inactive).
With `COc1ccc(CNC(=S)Nc2ccc(F)c(Cl)c2)cc1OC`, the activation factor stood at 1.56 and the activity change, negative = activation was -56.2% (inactive).
Turning to `COc1ccccc1CN1CCN(S(=O)(=O)c2ccccc2)CC1`, the activation factor worked out at 0.897 and the activity change, negative = activation was 10.3% (inactive).
